# Screening results (PubChem)
# HIF activator = HIF pathway transcriptional activators, primary screen, cell-based, U2OS HRE-luciferase, luminescence; U2OS HRE-luciferase reporter; normalized: DMSO 0%, desferrioxamine 100%; activation, % at 7.5 µM (by protocol); actives 0.32% (n = 300,000);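 active means mean activation of at least 10% of the iron chelator positive control signal, with at least half of replicates also reaching 10%; inconclusive means mean and replicate majority disagree about reaching 10%; inactive means mean and most replicates under 10%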
# Mot1-301 SUMO = yeast Mot1-301 growth rescue at high temperature, primary screen, SUMOylation pathway inhibitor project, S. cerevisiae, ATP luminescence, 38.5C; AID 2716, 2010; S. cerevisiae Mot1-301 growth rescue; percent above DMSO median, 100 means doubled; growth rescue, % at 18.8 µM; actives 1% (n = 320,000);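 active means every valid replicate shows activation above 250% relative to neutral control wells; inactive means the rest, any valid replicate at or below 250%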
# AI-2 QS modul = Vibrio harveyi AI-2 quorum sensing modulators, primary screen, JMH597 strain, luminescence/OD600 ratio | actives 0.4% (n = 300,000) | AID 2094, 2009 | Vibrio harveyi JMH597 AI-2 luminescence/OD600 ratio, 9 h; active compounds read low; strain lacks LuxN and CqsS sensors; 0 = neutral-control median | activity change, % at 7.5 µM; in the data active means activity change below about -75%, passing the limit was not always enough; inconclusive means no clear call, values can overlap the other calls;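 further: luminescence divided by OD600 gain over 9 h not by final OD600 alone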
# ALR inh = inhibitors of human ALR sulfhydryl oxidase, primary screen, biochemical, H2O2 detection, HRP-luminol luminescence, single point | FAD-linked sulfhydryl oxidase ALR (Homo sapiens), P55789 | purified ALR, DTT oxidation | inhibition, % (test concentration not listed) | actives 3.8% (n = 290,000) | AID 485317, 2010;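 active means mean replicate inhibition above about 79%, with every replicate also reaching it, limit read from the data; inconclusive means only one of the two criteria met; inactive means mean below limit and not every replicate reaching it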
# Target sequence (P55789 whole entry, looked up): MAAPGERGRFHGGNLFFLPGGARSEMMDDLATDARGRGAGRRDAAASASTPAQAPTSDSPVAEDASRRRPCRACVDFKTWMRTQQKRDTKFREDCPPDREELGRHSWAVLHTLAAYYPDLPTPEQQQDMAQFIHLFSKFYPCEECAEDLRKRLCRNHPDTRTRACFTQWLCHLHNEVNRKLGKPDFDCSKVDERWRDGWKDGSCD
# Numbers stand for hits; n = inactive; u = inconclusive; x = no result given; + = active, no number. Only some compounds are listed: those with a hit (about 4.8% of all), similar ones and a draw of the others.
SMILES,HIF activator,Mot1-301 SUMO,AI-2 QS modul,ALR inh
Clc1ccc(CN2C3=NCCN3c3ccccc32)cc1Cl,n,n,n,98
O=C1/C(=C/c2cccnc2)SC(=S)N1N1CCOCC1,n,n,n,n
CC(C)(C)NC(=O)N1c2ccccc2Sc2ccccc21,n,n,n,82
OCCCNc1c2ccccc2nc2ccccc12,16,n,n,n
COc1ccccc1C(=O)NC(=O)CSc1ccc(C)c(C)c1,x,n,x,97
CN(C)S(=O)(=O)c1ccc(C(=O)Nc2ccn(C)n2)cc1,n,n,n,n
CCOc1ncccc1C(=O)OCC(=O)N1CCC(C)CC1,x,n,x,x
CC1C(=O)N2CCCc3cc(S(=O)(=O)Nc4ccccc4C(N)=O)cc1c32 (stereo unspecified),n,n,n,n
O=C(Nc1ccc(Cl)c(Cl)c1)c1ccncc1,n,n,n,n
OC1(C#CCN2CCCC2)CCCCC1,n,n,n,n
CCc1ccc(C(=O)COC(=O)C2CCN(c3ccc(C(F)(F)F)cn3)CC2)cc1,n,n,n,n
Clc1ccccc1CSc1snnc1-c1ccccc1,n,x,n,98
Cc1ccc(C(=O)Nc2ccc(O)cc2C(=O)O)cc1C,n,n,n,98
N#Cc1c(NC(=O)C2CC=CCC2C(=O)O)sc2c1CCCCCC2 (stereo unspecified),n,n,n,x
Cc1nc(C(F)(F)F)c(C(=O)O)cc1-c1nc(-c2ccccc2)cs1,n,n,n,95
COc1ccccc1NC(=O)NC1(C(=O)N2CCN(C)CC2)CCCCC1,n,n,n,n
O=C(CSc1nc(=O)n(CCCN2CCOCC2)c2c1CCCC2)Nc1cccc(Cl)c1,n,n,n,98.6
CCn1c(SCC(=O)Nc2cccc(F)c2)nc2c(c1=O)SC(C)C2 (stereo unspecified),n,n,n,x
NS(=O)(=O)c1ccc(CNC(=O)/C=C/c2ccco2)cc1,n,n,n,n
COc1cc(S(=O)(=O)NC2CCSc3ccccc32)ccc1NC(C)=O (stereo unspecified),n,n,n,n
CCN(CCCNC(=O)CCNC(=O)Cn1ccc2ccccc2c1=O)c1ccccc1,32.5,x,n,x
COc1ccccc1-c1nc2s/c(=C\c3cccs3)c(=O)n2n1,n,n,n,n
NNCCc1ccccc1,n,n,n,99
O=C(O)c1cccc(Cn2c(Cl)c(/C=N/Nc3ccccc3)sc2=O)c1,n,279,n,100
CCCCc1cc(=O)oc2cc(OCC(=O)N[C@@H](Cc3ccccc3)C(=O)O)ccc12,n,523,n,n
SMILES,HIF activator,Mot1-301 SUMO,AI-2 QS modul,ALR inh
CN1CCN(C(c2ccc(Br)cc2)c2cc(Cl)c3cccnc3c2O)CC1 (stereo unspecified),n,n,-141,n
Cc1ccc(NC(=O)Cn2nnc3ccccc32)cc1,n,n,n,n
CSc1ncccc1C(=O)OCC(=O)c1ccc(S(=O)(=O)N2CCCCC2)cc1,n,n,n,n
O=C(CSc1n[nH]c(-c2ccccc2)n1)c1ccccc1,n,n,n,97
Cc1ccc(O)c(CNc2nc3ccccc3n2C(C)C)c1,n,n,n,98
CCOC(=O)N1CCC(N2C(=O)c3ccccc3C2Nc2ccccc2)CC1 (stereo unspecified),n,n,n,x
CCCCn1c(N)c(N(CC(C)C)C(=O)CSc2ccc3c(c2)OCCO3)c(=O)[nH]c1=O,x,n,x,x
COC(=O)C1=C(CCc2ccccc2)NC(=O)NC1c1ccc(Br)cc1 (stereo unspecified),n,n,n,n
COc1ccc2[nH]cc(CCNS(=O)(=O)c3ccccc3)c2c1,n,n,n,94.5
CC(c1ccccc1)n1c(-c2ccccc2F)n[nH]c1=S (stereo unspecified),n,n,n,n
CCOC(=O)C1(Cc2cccc(Cl)c2)CCCN(C(=O)c2cnn(CC)c2)C1 (stereo unspecified),n,n,n,n
CC(OC(=O)CCCN=C1NS(=O)(=O)c2ccccc21)C(=O)NC1CCCCC1C (stereo unspecified),n,n,n,n
Cc1c(NC(=O)c2cccs2)cccc1-c1nc2ccccc2s1,n,387,n,n
CCOC(=O)N1CCN(C(=O)CSCc2ccccc2Cl)CC1,n,n,n,99.0
c1ccc2c(Nc3ccc4c(c3)OCCO4)c3c(nc2c1)CCC3,n,n,n,80
CC(=O)N1Cc2cc(N)ccc2Oc2ccccc21,n,n,n,89
O=C(Nc1ccc(N2CCOCC2)cc1)c1ccncc1,n,n,n,n
Cc1ccc(S(=O)(=O)N(CC(=O)NCc2ccc(F)cc2)C(=O)N2CCN(C)CC2)cc1,n,n,n,n
Cc1cc(C(=O)CSc2nnc(N)s2)c(C)n1C1CC1,n,n,n,98
COc1ccc(CC(=O)Nc2ccc(N3CCCC3)c(C)c2)cc1,n,n,n,n
CCOc1ccccc1Nc1ccc(C(=O)O)cc1N,n,n,n,n
Cc1cnn(CCC(=O)NNC(=S)Nc2ccc(F)cc2)c1,n,n,n,82
CCOC(=O)c1c(N2C(=O)Nc3ccccc3N2O)sc2c1CCCC2,n,n,n,92.5
NC(CCCCc1ccccc1)c1cccc2ccccc12 (stereo unspecified),n,n,n,n
O=C(c1cccc2ccccc12)n1nnc2ccccc21,n,n,n,94
SMILES,HIF activator,Mot1-301 SUMO,AI-2 QS modul,ALR inh
COc1ccc(CSc2nc(C)cc(=O)[nH]2)cc1Br,n,n,n,98
COc1cc(OC)cc(C(=O)Nc2nc(CC(=O)NC(C)c3ccccc3)cs2)c1 (stereo unspecified),n,x,n,x
O=C(O)c1ccc(-c2nc(-c3cccc(C(F)(F)F)c3)cs2)cc1,n,x,n,x
CCN(c1cccc(C)c1)S(=O)(=O)c1cn(CC(=O)OC)c2ccc([N+](=O)[O-])cc12,n,n,n,n
Cc1nc2ccc(S(=O)(=O)NCC(=O)NC(C)c3ccccc3)cc2s1 (stereo unspecified),n,n,-97,n
CCOc1ncccc1C(=O)OCC(=O)NCc1ccc2c(c1)OCO2,n,n,n,n
COc1ccc(N2CCN(S(=O)(=O)c3c(C)n(C)c(=O)n(C)c3=O)CC2)cc1,n,n,n,n
CCC(=O)Oc1ccc(C(=O)Nc2cccc(C(=O)NCC(C)C)c2)cc1,n,+,n,n
COc1ccc(OC)c(CNS(=O)(=O)c2cc(CN3C(=O)c4cccnc4C3=O)ccc2OC)c1,n,n,n,n
C=CCc1cccc(CNc2cnc3ccccc3c2)c1O,n,n,-77.3,n
COc1ccc(N2C(=S)NC3N2C(=S)NC3(C)c2ccccc2)cc1 (stereo unspecified),n,n,n,98
Cc1ccc(-c2nc(SC(C)C(=O)N3CCCC3)n[nH]2)cc1 (stereo unspecified),n,n,n,x
Cc1nnc(Nc2ccc3c(c2)OCO3)c2ccccc12,n,n,n,88
